High-throughput results (PubChem BioAssay)
Rows were chosen to be rich in hits. Some 1.8% of all compounds tested hit in one or more screens of this group.
PDI turbidity – blocks human protein disulfide isomerase activity; P07237; PDI insulin aggregation turbidity, A650, 90 min; inhibition, % at 10 µM; hit rate 0.052% among 350,000; AID 588391;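 active = mean inhibition across replicates of 30% or more, whatever share of single replicates reach that level; inconclusive = mean inhibition below 30% while every single replicate reaches 30%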
ERp5 inh – inhibitors of human ERp5 | Q15084 | inhibition, % at 9.99 µM | ERp5 insulin aggregation, absorbance 650 nm, 90 min | hit rate 0.05% among 350,000;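 active = mean replicate inhibition above about 25%, with every replicate also reaching it, limit read from the data, passing the limit was not always enough; inconclusive = only one of those two criteria met; inactive = neither criterion met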
AF4-AF9 inh – blocks AF4 peptide binding to human AF9 | AlphaScreen, biotin-AF4 peptide binding to FLAG-AF9 | inhibition, % at 10 µM | hit rate 0.47% among 350,000;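 active = every replicate reaching a set inhibition limit, whatever the replicate mean, cut at about 25% in these data; inconclusive = mean inhibition reaches that limit but some replicates miss it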;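 note: 0% = plate neutral control median and 100% = total signal loss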
DENV2 CPE – inhibitors of DENV2 cytopathic effect. DENV2-infected cells, cytopathic effect rescue, plate reader. CPE inhibition, % at 9.99 µM. hit rate 1.7% among 350,000. AID 651640; in the data active = CPE inhibition above about 20%, passing the limit was not always enough; inconclusive = no clear call, values can overlap the other calls; tested in BHK-21 cells;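 note: 0% = median of neutral control wells and 100% = median of positive control wells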
ERAP1 HTS inh – ERAP1 (human) enzyme inhibition; recombinant ERAP1, Leu-AMC fluorescence, 60 min; Q9NZ08; AID 652197; inhibition, % at 10.7 µM; hit rate 0.15% among 340,000;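 active = mean replicate inhibition of at least 30%, or all replicates individually reaching that 30% level; inactive = mean below 30% and not every replicate reaching it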;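 note: 0% = neutral control wells and 100% = L-leucinethiol positive control wells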
Target sequence (Q9NZ08 whole entry, looked up): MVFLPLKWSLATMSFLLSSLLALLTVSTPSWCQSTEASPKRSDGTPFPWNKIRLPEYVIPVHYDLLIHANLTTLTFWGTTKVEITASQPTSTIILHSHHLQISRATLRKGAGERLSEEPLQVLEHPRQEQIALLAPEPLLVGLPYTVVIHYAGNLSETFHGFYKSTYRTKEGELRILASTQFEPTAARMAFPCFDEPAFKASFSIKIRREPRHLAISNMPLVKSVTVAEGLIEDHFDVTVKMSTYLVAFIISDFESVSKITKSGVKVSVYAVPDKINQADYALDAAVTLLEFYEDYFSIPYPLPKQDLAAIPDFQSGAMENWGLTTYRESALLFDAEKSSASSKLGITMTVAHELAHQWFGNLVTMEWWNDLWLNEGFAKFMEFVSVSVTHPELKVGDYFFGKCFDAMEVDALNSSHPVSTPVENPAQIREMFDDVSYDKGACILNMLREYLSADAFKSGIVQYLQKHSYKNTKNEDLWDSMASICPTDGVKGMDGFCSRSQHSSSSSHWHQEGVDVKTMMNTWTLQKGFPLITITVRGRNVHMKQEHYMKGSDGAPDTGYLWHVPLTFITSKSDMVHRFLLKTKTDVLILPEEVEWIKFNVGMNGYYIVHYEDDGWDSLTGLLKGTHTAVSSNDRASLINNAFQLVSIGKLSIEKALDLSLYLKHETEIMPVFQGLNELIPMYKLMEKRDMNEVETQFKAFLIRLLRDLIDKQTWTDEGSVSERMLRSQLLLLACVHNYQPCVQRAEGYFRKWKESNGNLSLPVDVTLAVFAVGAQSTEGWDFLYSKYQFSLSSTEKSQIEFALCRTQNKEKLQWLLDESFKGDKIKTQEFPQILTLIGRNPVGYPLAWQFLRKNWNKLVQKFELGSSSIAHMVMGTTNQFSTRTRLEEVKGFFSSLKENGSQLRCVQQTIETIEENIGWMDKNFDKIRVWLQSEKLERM
* hit, by the source's call; ? = inconclusive; · = no result given; ! = not active in a repeat.

SMILES	PDI turbidity	ERp5 inh	AF4-AF9 inh	DENV2 CPE	ERAP1 HTS inh
COc1ccc(C2=CC(=O)CC(C)(C)C2)cc1OC	-4	-8	-6	·	1
COc1cccc(-c2ccc3n(c2=O)C[C@H]2[C@H](CO)[C@@H](C(=O)N(C)C)N(C(=O)C4CC4)[C@@H]32)c1	·	4	0	-1	-3
Cc1noc(C)c1NC(=O)Nc1ccc2c(c1)C(=O)N([C@@H](C)CO)C[C@@H](C)[C@@H](CN(C)C(=O)C1CCCCC1)OCCCC[C@@H](C)O2	·	-2	-1	-5	-1
C#CCn1c(=NC(=O)c2ccc(Cl)s2)sc2cccc(OC)c21	·	-1	-4	16	30*
CC1CCc2sc(C(=O)NN)cc2C1 (stereo unspecified)	15	1	0	0	1
O=C1NC[C@H](Cc2ccc(O)cc2)N(CC2CCCCC2)C1=O	34*	6	2	4	2
CCOc1ccc(C(=O)NN2CCOCC2)cc1	-9	3	-9	154*	0
CSc1ccc(CN(C)CC(=O)Nc2ccccc2C(=O)NC2CC2)cc1	-1	2	-8	?	3
C[C@@H]1CN([C@H](C)CO)C(=O)c2cc(NC(=O)Nc3ccccc3)ccc2O[C@@H]1CN(C)C(=O)Nc1ccc(C(F)(F)F)cc1	·	-5	2	-1	3
CCCN1C[C@@H](C)[C@H](OC)CN(C)C(=O)c2ccc(NC(=O)c3cccc(F)c3)cc2OC[C@H]1C	·	1	?	-15	2
O=C(C[C@@H]1C=C[C@@H](NC(=O)c2ccccn2)[C@H](CO)O1)NCc1cccc(F)c1	·	1	-2	36*	-2
COc1ccc(S(=O)(=O)N2C[C@@H](O)COC[C@@H]3O[C@H](CC(=O)N[C@@H]4CCN(Cc5ccccc5)C4)CC[C@H]32)cc1	·	1	2	-4	-5
CC(C)CNC(=O)c1cccc2c1-c1ccccc1C2=O	-3	5	42*	4	0
COc1cccc(S(=O)(=O)Nc2ccc3c(c2)[C@@H]2C[C@@H](CC(=O)NCc4cccc(F)c4)O[C@H](CO)[C@@H]2O3)c1	·	-5	-6	-3	0
OCc1cn(-c2ccccc2)nc1-c1ccc(Br)cc1	1	3	-6	48*	-3
C[C@H](CO)N1C[C@H](C)[C@@H](CN(C)C(=O)Nc2ccccc2)Oc2ccc(NS(=O)(=O)c3ccc(F)cc3)cc2C1=O	2	0	3	2	-2
COCCN=C1N[C@@H](c2ccccc2)C(C(=O)OC)=C(C)N1Cc1ccccc1	-23	2	-7	-5	-2
Cc1ccc(C(=O)Nc2ccc(N3CCN(S(C)(=O)=O)CC3)cc2)cc1C	-5	0	-1	4	1
C[C@@H](O)C#Cc1ccc2c(c1)O[C@@H](CN(C)C(=O)CN(C)C)[C@@H](C)CN([C@@H](C)CO)S2(=O)=O	·	-1	-1	-13	1
CCC(CC)NCCOC(=O)c1ccc([N+](=O)[O-])cc1	8	4	26*	-4	0
CC(C)NC(=O)N1Cc2cc(C(=O)NC3CCC3)nc(-c3cccc(-c4cccnc4)c3)c2[C@@H]1CCO	·	-3	3	30*	·
CCOc1c2ccc(C(=O)NCc3ccc4c(c3)OCO4)cc2nn1CC	-1	4	-8	32*	-3
N#C[C@@H]1[C@@H](c2ccc(C#Cc3ccccc3F)cc2)[C@H](CO)N1C(=O)C1CCC1	·	3	0	30*	0
O=C(C1CCOCC1)N1CC(=O)N2[C@@H](CO)[C@H](c3ccc(C#CC4CCCC4)cc3)[C@@H]2C1	·	4	4	52*	-2
Cc1cc(C(=O)Nc2cccc3c2O[C@@H](CN(C)Cc2ccc(C(=O)Nc4ccccc4N)cc2)[C@@H](C)CN([C@@H](C)CO)C3=O)n(C)n1	·	9	2	7	-3
SMILES	PDI turbidity	ERp5 inh	AF4-AF9 inh	DENV2 CPE	ERAP1 HTS inh
COc1ccccc1C(=O)Nc1ccc2c(c1)OC[C@H](C)N(C)C[C@H](C)[C@H](OC)CN(C)C2=O	·	-7	0	-5	-6
C[C@H]1CN([C@@H](C)CO)S(=O)(=O)c2ccc(/C=C/c3ccccc3)cc2O[C@H]1CN(C)C	·	-4	11	-2	0
O=C(c1c(O)cc(O)cc1O)C1c2c(cc(O)c3c2O[C@H](c2ccc(O)cc2)[C@@H](O)C3)OC1c1ccc(O)cc1 (stereo partly specified)	53*	-1	12	4	·
C[C@H]1CCCCO[C@@H](CN(C)C(=O)Nc2ccc(C(F)(F)F)cc2)[C@@H](C)CN([C@@H](C)CO)C(=O)c2cc(NS(=O)(=O)c3ccccc3)ccc2O1	·	-3	-8	12	-7
CCCCNC(=O)O[C@H]1C[C@@H]2CCN3C(=O)CCC[C@H]([C@H]1Cc1ccccc1)[C@H]23	1	3	-2	54*	1
C[C@@H]1CN([C@H](C)CO)C(=O)c2cc(NC(=O)Nc3ccc(C(F)(F)F)cc3)ccc2O[C@@H](C)CCCCO[C@@H]1CN(C)C(=O)Cc1ccccc1	·	-5	-4	82*	-1
CC(C)NC(=O)Nc1ccc2c(c1)C(=O)N([C@H](C)CO)C[C@@H](C)[C@H](CN(C)Cc1ccc(C(F)(F)F)cc1)OCCCC[C@@H](C)O2	·	-1	7	32*	1
COc1ccc([C@H]2/C=C\CN(C(=O)c3ccc(C)cc3)[C@@H](C)C(=O)N2Cc2ccc(F)cc2)cc1	2	-4	2	125*	·
C[C@@H]1CN([C@H](C)CO)C(=O)Cc2cc(NC(=O)Nc3cccc4ccccc34)ccc2O[C@@H]1CN(C)C(=O)Nc1cccc2ccccc12	·	52*	-1	3	-2
Cc1noc(C)c1S(=O)(=O)Nc1ccc2c(c1)CC(=O)N([C@H](C)CO)C[C@H](C)[C@H](CN(C)Cc1ccccc1)O2	·	-2	0	-7	0
C[C@H](CO)N1C[C@H](C)[C@H](CN(C)Cc2ccc(C(F)(F)F)cc2)Oc2c(NS(=O)(=O)c3cn(C)cn3)cccc2C1=O	·	1	-2	1	-2
Cc1noc(C)c1NC(=O)N(C)C[C@H]1Oc2ccc(NC(=O)NC3CCCCC3)cc2CC(=O)N([C@H](C)CO)C[C@H]1C	·	2	-2	22*	3
CCCNC(=O)N(C)C[C@H]1Oc2cc(C3=CCCCC3)ccc2S(=O)(=O)N([C@@H](C)CO)C[C@@H]1C	·	3	4	13	3
C[C@@H]1CN([C@@H](C)CO)C(=O)c2cc(NC(=O)Nc3ccc(F)cc3)ccc2O[C@@H](C)CCCCO[C@@H]1CN(C)C(=O)Nc1ccc2c(c1)OCO2	·	4	1	23*	-4
COc1cccc(N2CC(C(=O)Nc3nnc(SCCC4OCCO4)s3)CC2=O)c1 (stereo unspecified)	1	7	-2	93*	2
CCCCCCCNC(=O)C1(CC2CC(c3ccccc3)=NO2)CCN(C(=O)c2ccccc2)CC1 (stereo unspecified)	-3	5	9	24*	0
C[C@@H]1CN([C@H](C)CO)C(=O)CCCn2cc(nn2)CO[C@H]1CN(C)S(=O)(=O)c1cccc(F)c1	12	0	-2	-6	2
